Source: PubChem BioAssay (NCATS)
Where “and” joins values, the source holds several entries; their conditions need not be identical. Equal entries are not always repeated.

What was measured:
[1] = qHTS profiling of the MIPE4 collection as inhibitors of Plasmodium falciparum (3D7) proliferation (AID 743344);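 further: scaled between DMSO vehicle wells and 0.29 µM artemisinin as full inhibition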; details: P. falciparum 3D7 in erythrocytes, SYBR Green DNA fluorescence, 72 h; at 28.5 µM unless noted
Method in brief: (§1)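 Erythrocytes infected with P. falciparum (0.3% parasitemia, 2.5% hematocrit) incubated with compounds 72 h at 37 C, 5% CO2. Lysis with saponin/Triton buffer containing SYBR Green I, overnight at room temperature in the dark; DNA fluorescence (485/535 nm) normalised to 0.29 uM artemisinin and DMSO.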

[2] = qHTS profiling of the MIPE4 collection as inhibitors of Plasmodium falciparum (DD2) proliferation (AID 743345); details: P. falciparum Dd2 in erythrocytes, SYBR Green DNA, 72 h; at 28.5 µM unless noted
Method in brief: as §1

[3] = qHTS profiling of the MIPE4 collection as inhibitors of Plasmodium falciparum (DD2) proliferation (Rep 2) (AID 743346); details: P. falciparum Dd2 in erythrocytes, SYBR Green DNA, 72 h; at 28.5 µM unless noted
Method in brief: as §1

SMILES | parasite growth, % of DMSO control [1] | parasite growth remaining, % of DMSO control (lower = more inhibition) [2] | parasite growth, % of control (lower = inhibition) [3]
COc1cccc2c1C(=O)c1c(O)c3c(c(O)c1C2=O)C[C@@](O)(C(=O)CO)C[C@@H]3O[C@H]1C[C@H](N)[C@H](OC2CCCCO2)[C@H](C)O1 (stereo partly drawn) | 5.43% | 7.89% | 7.8%
O=C(O)[C@H](CC(=O)N1C[C@@H]2CCCC[C@H]2C1)Cc1ccccc1 | 71.6% | 103% | 69.7%
CC(=O)OCC(=O)[C@@]12N=C(C)O[C@H]1C[C@H]1[C@@H]3CCC4=CC(=O)C=C[C@]4(C)[C@@H]3[C@@H](O)C[C@@]12C | 89.5% | 90% | 68.3%
COc1ccc([C@@H]2CNC(=O)C2)cc1OC1CCCC1 | 106% | 96.4% | 67%
Cc1cnc(Nc2ccc(CN3CCOCC3)cc2)nc1Nc1cccc(S(=O)(=O)NC(C)(C)C)c1 | 4.59% | 8.36% | 16.8%
CC[C@@]1([C@@H]2O[C@@H]([C@H]3O[C@@](O)(CO)[C@H](C)C[C@H]3C)C[C@H]2C)CC[C@H]([C@]2(C)CC[C@]3(C[C@H](O)[C@@H](C)[C@@H]([C@@H](C)[C@@H](OC)[C@H](C)C(=O)O)O3)O2)O1 | 5.35% [at 9.64 µM] | 5.25% [at 9.64 µM] | 9.17% [at 9.64 µM]
CC(C)(C)c1nc2c3cc[nH]c(=O)c3c3cc(F)ccc3c2[nH]1 | 59.4% | 94.4% | 62%
FC(F)c1nc2ccccc2n1-c1nc(N2CCOCC2)nc(N2CCOCC2)n1 | 4.72% | 7.94% | 8.19%
CCN1CCN(C(=O)N[C@H](C(=O)N[C@@H]2C(=O)N3C(C(=O)O)=C(CSc4nnnn4C)CS[C@@H]23)c2ccc(O)cc2)C(=O)C1=O | 91.3% [at 9.64 µM] | 95.9% [at 9.64 µM] | 57.9% [at 9.64 µM]
N#CC(=C(O)c1ccc(Cl)cc1Cl)c1nc2cc(Cl)ccc2c(=O)[nH]1 | 36.6% | 99.7% | 99%
CC(C)(C)[N+]([O-])=Cc1ccc(S(=O)(=O)O)cc1S(=O)(=O)O | 102% | 92.1% | 85.8%
CCCc1nc(C(C)(C)O)c(C(=O)O)n1Cc1ccc(-c2ccccc2-c2nn[nH]n2)cc1 | 87.7% | 93.7% | 84.2%
OCCN1C[C@H](O)[C@@H](O)[C@H](O)[C@@H]1CO | 96.1% | 131% | 85.5%
O=[N+]([O-])c1cn2c(n1)OC[C@@H](OCc1ccc(OC(F)(F)F)cc1)C2 | 94.2% and 79.4% | 99.7% and 101% | 155% and 70.1%
COc1ccc(S(=O)(=O)Nc2cccnc2Nc2ccc(O)cc2)cc1 | 64.8% | 94% | 85.5%
CN[C@@H]1C[C@H]2O[C@@](C)([C@H]1OC)n1c3ccccc3c3c4c(c5c6ccccc6n2c5c31)C(=O)N[C@H]4O | 5.29% | 6.48% | 14.9%
C[C@@H](Oc1ccc2[nH]nc(C=Cc3cnn(CCO)c3)c2c1)c1c(Cl)cncc1Cl | 5.43% | 8.67% | 16.4%
O=C(NCc1ccccc1)[C@H](Cc1ccccc1)NC(=O)[C@@H]1O[C@@H]1C(=O)NCCc1ccc(O)cc1 | 17.3% | 44.7% | 16.7%
CCc1cc(C(C)=NOCc2ccc(C3CCCCC3)c(C(F)(F)F)c2)ccc1CN1CC(C(=O)O)C1 | 6.45% | 69.4% | 41.3%
C=CCNC1=C2C[C@@H](C)C[C@H](OC)[C@@H](O)[C@@H](C)C=C(C)[C@H](OC(N)=O)[C@@H](OC)C=CC=C(C)C(=O)NC(=CC1=O)C2=O | 5.05% | 7.22% | 9.89%
C[C@@H]1[C@H](C)CC[C@]2(C(=O)O)CC[C@]3(C)C(=CC[C@@H]4[C@@]5(C)C[C@@H](O)[C@H](O)[C@@](C)(CO)[C@H]5CC[C@]43C)[C@@H]12 | 68.7% | 90.5% | 52.5%
CCC[C@H]1C[C@H](C(=O)N[C@@H]([C@@H]2O[C@@H](SC)[C@@H](O)[C@@H](O)[C@@H]2O)[C@H](C)Cl)N(C)C1 | 30.4% | 36% | 24.6%
O=C(CN1C(=O)C2(CCCC2)NC[C@H]1c1cc(F)cc(F)c1)Nc1ccc2c(c1)C[C@@]1(C2)C(=O)Nc2ncccc21 | 26% | 86.9% | 26.1%
C=CC1=C(C(=O)O)N2C(=O)[C@@H](NC(=O)C(=NO)c3csc(N)n3)[C@H]2SC1 | 92.8% | 95.1% | 103%
O=C(C=Cc1ccc(CN(CCO)CCc2c[nH]c3ccccc23)cc1)NO | 4.37% | 6.71% | 8.38%
C=C1CCC2[C@](C)(CO)C(O)CC[C@]2(C)C1CC=C1C(=O)OCC1O (stereo partly drawn) | 94.9% [at 57.5 µM] | 85.2% [at 57.5 µM] | 92.9% [at 57.5 µM]
